# Results taken from PubChem BioAssay (NCATS).
# Values joined by “and” are separate entries in the source; they are usually repeats but may differ in a detail not shown here. Equal entries are not always repeated. Records with an inconclusive call do not appear. Entries that show only a call come without a potency. Active and inactive are the calls of the source. Calls come from the whole dose curve; as a rule, active = well fitted curve in the direction sought with a large enough effect; inconclusive = small, poorly fitted or top-dose-only effect, or another doubt; inactive = no such curve, though single readings can be large; an effect the other way counts as inactive or inconclusive.
# Tests used:
# [1] = biological target: Cytochrome P450 2C9 (Homo sapiens) (UniProt P11712); experiment: qHTS Assay for Inhibitors and Substrates of Cytochrome P450 2C9 (AID 883); note: nearly all actives have a fitted effect of over 60% in size; note: potency is the fitted concentration of half-maximal effect
# In short: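 Signal: luciferase luminescence reporting luciferin produced by CYP2C9. Conditions: 10nM enzyme, Luciferin-H 100uM at KM, 25mM KPO4, 37C, 60 min NADPH-driven reaction. Reference: 57uM sulphaphenazole as 100% inhibition.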
# [2] = biological target: Cytochrome P450 3A4 (Homo sapiens) (UniProt P08684); experiment: qHTS Assay for Inhibitors and Substrates of Cytochrome P450 3A4 (AID 884); note: series mostly up to about 57 µM; nearly all actives have a fitted effect of over 50% in size
# In short: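 Luminescent readout of luciferin produced by CYP3A4 (20 nM) dealkylation of Luciferin-PPXE, 25 uM (its KM). NADPH-driven reaction ran 60 min at RT after 10 min compound preincubation; data scaled to 57 uM ketoconazole as 100% inhibition.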
# [3] = biological target: Muscarinic acetylcholine receptor M1 (Rattus norvegicus) (UniProt P08482); experiment: qHTS Assay for Antagonists of Acetylcholine Muscarinic M1 Receptor: Kinetic Measurement of Intracellular Calcium Response (AID 943); note: nearly all actives have a fitted effect of over 75% in size; note: potency is the fitted concentration of half-maximal effect
# In short: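 Read-out: peak over basal Fluo-4 fluorescence, kinetic at 1 Hz for 4 min after EC80 carbachol (100 nM final). Rat M1-CHO cells, dye loaded 1 h at 37C, compound added 10 min before agonist.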
# [4] = biological target: Muscarinic acetylcholine receptor M1 (Rattus norvegicus) (UniProt P08482); experiment: qHTS Assay for Antagonists of Acetylcholine Muscarinic M1 Receptor: Measurement of IP-One Response (AID 944); note: nearly all actives have a fitted effect of over 75% in size; note: potency is the fitted concentration of half-maximal effect
# In short: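 Read-out: HTRF competition between d2-IP1 and Eu-cryptate anti-IP1 antibody, emission 620 and 665 nm. Stimulus was carbachol, EC80 (200 nM), for 30 min in M1-CHO cells (rat receptor), after 10 min compound pre-treatment.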
# [5] = qHTS Assay for Identification of Small Molecule Agonists for Thrombopoietin (TPO) Signaling Pathway (AID 917)
# In short: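 Ba/F3 (mouse) + hTPO receptor + GpIIb-promoter luciferase; IL-3 withdrawn overnight; compound + 26 pM TPO (EC50), 24 hrs, 37 C, 5% CO2; Steadylite luminescence, 10 min RT.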
# [6] = biological target: Cytochrome P450 2D6 (Homo sapiens) (UniProt P10635); experiment: qHTS Assay for Inhibitors and Substrates of Cytochrome P450 2D6 (AID 891); note: nearly all actives have a fitted effect of over 60% in size; note: potency is the fitted concentration of half-maximal effect
# In short: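 Luminescent read-out of luciferin formed by 5 nM human CYP2D6 demethylating 30 uM Luciferin-ME EGE (Km level) over 60 min at room temperature after NADPH regeneration addition. Data normalized to full inhibition by 1.43 uM quinidine.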
# [7] = Confirmation and Secondary Assay for Modulators of Hemoglobin Beta Chain Splicing at IVS2 654 locus (AID 910);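 note: HeLa cells stably carrying EGFP split by mutant beta-globin IVS2-654 intron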
# In short: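 HeLa cells stably expressing EGFP interrupted by β-globin IVS2-654 intron, seeded overnight in Opti-MEM/2% FCS, then treated 2 days at 37 °C. Restored splicing read as total peak GFP intensity per well by laser scanning cytometry (488 nm excitation, 500–520 nm emission); 500 nM antisense PNA as control.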
# [8] = Confirmation and Secondary Assay for Modulators of Hemoglobin Beta Chain Splicing at IVS2 705 locus (AID 930);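 note: HeLa cells stably expressing the EGFP-705 splicing reporter; GFP fluorescence per well restored by corrected splicing of the IVS2-705 intron in EGFP; series mostly up to about 46 µM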
# In short: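 Per-well GFP, captured at 1 x 8 µm resolution with 488 nm excitation, served as the read-out for HeLa EGFP-705 cells incubated 2 days with test compound versus DMSO.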
# [9] = qHTS Assay for Identification of Small Molecule Antagonists for Thrombopoietin (TPO) Signaling Pathway (AID 918); conditions: TPO-dependent cell signaling reporter, antagonist mode; note: potency is the fitted concentration of half-maximal effect; nearly all actives have a fitted effect of over 60% in size
# In short: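 Luminescence read-out: GPIIb-promoter luciferase in Ba/F3 cells carrying human TPO receptor. Compounds added with 26 pM TPO (EC50), 24 hrs, 37 C, 5% CO2; cells deprived of IL-3 overnight beforehand. Inhibition of signal scored.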
# [10] = Primary qHTS for inhibitors of nuclear receptor binding SET domain protein 2 (NSD2) in an isogenic RCH-ACV NSD2 p.E1099K mutant (9B) (AID 1645876); note: potency is the fitted concentration of half-maximal effect; nearly all actives have a fitted effect of over 70% in size
# [11] = Primary qHTS for inhibitors of nuclear receptor binding SET domain protein 2 (NSD2) in an RCH-ACV wild type WT cells (2C) (AID 1645877); note: potency is the fitted concentration of half-maximal effect; nearly all actives have a fitted effect of over 70% in size
# [12] = biological target: Glutathione peroxidase 1 (Homo sapiens) (UniProt P07203); experiment: Primary qHTS Assay for Inhibitors of Recombinant Selenoprotein Glutathione Peroxidase 1 (GPX1) (AID 1845191); note: nearly all actives have a fitted effect of over 65% in size
# In short: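 GR-coupled readout: NADPH consumption tracked by fluorescence, ex 340/em 450 nm, at t=0 and after 15 min at RT. Final mix 10 nM GPX1, 1 mM GSH, 0.5 mM CHP, 0.5 mM NADPH, 100 nM GR, 0.01% BSA, following 30 min enzyme–compound preincubation.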
# [13] = biological target: Rap guanine nucleotide exchange factor 3 (Homo sapiens) (UniProt O95398); experiment: Confirmatory qHTS for antagonist of cAMP-regulated guanine nucleotide exchange factor 3 (EPAC1) (AID 1645880); note: nearly all actives have a fitted effect of over 55% in size
# In short: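 Released BODIPY-GDP fluoresces less than Rap1-bound BODIPY-GDP; the signal is followed at 480/540 nm at 5-min intervals over 30 min, after 5 min at room temperature. Reactions contain 100 nM EPAC1, 250 nM RAP1B-BODIPY-GDP and 50 uM GDP; results are normalized to ATA and DMSO.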
# [14] = biological target: Rap guanine nucleotide exchange factor 3 (Homo sapiens) (UniProt O95398); experiment: Confirmatory qHTS for agonist of cAMP-regulated guanine nucleotide exchange factor 3 (EPAC1) (AID 1645881);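 note: EPAC1 catalysed release of BODIPY-GDP from Rap1B seen as fluorescence loss; nearly all actives have a fitted effect of over 75% in size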
# [15] = biological target: Rap guanine nucleotide exchange factor 4 (Homo sapiens) (UniProt Q8WZA2); experiment: Confirmatory qHTS for agonist of cAMP-regulated guanine nucleotide exchange factor 4 (EPAC2) (AID 1645884);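 note: nucleotide exchange releases bodipy-GDP from Rap1 and this lowers its fluorescence; nearly all actives have a fitted effect of over 65% in size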
# [16] = biological target: DNA repair nuclease/redox regulator APEX1 (Homo sapiens) (UniProt P27695); experiment: qHTS Validation Assay for Inhibitors of the Human Apurinic/apyrimidinic Endonuclease 1 (APE1) (AID 1705;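 note: TAMRA fluorescence gain over two minutes as APE1 cuts a quenched THF abasic duplex; series mostly up to about 57 µM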)
# In short: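 Read-out: TAMRA fluorescence (525 nm ex, 598 nm em) from cleavage of a quenched THF abasic-site duplex, 50 nM final; activity taken as intensity change between third and first of three reads 60 s apart.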
# [17] = Counterscreen for APE1 Inhibitors: Fluorescent Dye Displacement Validation Assay (AID 1707)
# In short: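 Counterscreen flags promiscuous DNA binders: compounds displacing ThO from duplex DNA (abasic THF site, 50 nM) reduce 540 nm emission (480 nm excitation). ThO 250 nM final; Tris-HCl pH 7.5 with NaCl, MgCl2 and Tween-20.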
# [18] = qHTS for differential inhibitors of proliferation of Plasmodium falciparum line W2 (AID 1883); conditions: Potency: Plasmodium falciparum W2 proliferation inhibition;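 note: parasites grown with compound for 72 h before lysis and staining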; note: potency is the fitted concentration of half-maximal effect
# [19] = biological target: ATP-dependent DNA helicase Q1 (Homo sapiens) (UniProt P46063); experiment: qHTS Validation Assay for Inhibitors of RecQ-Like Dna Helicase 1 (RECQ1) (AID 2353)
# In short: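 RECQ1T1 50 nM; forked duplex (20 bp + 30-nt ss tails) 200 nM, ATP 2 mM final; pH 8.0, 2 mM MgCl2, 2.5 ug/ml poly(dI-dC); 15 min compound preincubation; discontinuous kinetic read over 2 h at RT.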
# [20] = biological target: Rap guanine nucleotide exchange factor 4 (Homo sapiens) (UniProt Q8WZA2); experiment: Confirmatory qHTS for antagonist of cAMP-regulated guanine nucleotide exchange factor 4 (EPAC2) (AID 1645885); note: potency is the fitted concentration of half-maximal effect; nearly all actives have a fitted effect of over 25% in size
# Sequence of Cytochrome P450 2C9 (Homo sapiens) (P11712 whole entry, looked up): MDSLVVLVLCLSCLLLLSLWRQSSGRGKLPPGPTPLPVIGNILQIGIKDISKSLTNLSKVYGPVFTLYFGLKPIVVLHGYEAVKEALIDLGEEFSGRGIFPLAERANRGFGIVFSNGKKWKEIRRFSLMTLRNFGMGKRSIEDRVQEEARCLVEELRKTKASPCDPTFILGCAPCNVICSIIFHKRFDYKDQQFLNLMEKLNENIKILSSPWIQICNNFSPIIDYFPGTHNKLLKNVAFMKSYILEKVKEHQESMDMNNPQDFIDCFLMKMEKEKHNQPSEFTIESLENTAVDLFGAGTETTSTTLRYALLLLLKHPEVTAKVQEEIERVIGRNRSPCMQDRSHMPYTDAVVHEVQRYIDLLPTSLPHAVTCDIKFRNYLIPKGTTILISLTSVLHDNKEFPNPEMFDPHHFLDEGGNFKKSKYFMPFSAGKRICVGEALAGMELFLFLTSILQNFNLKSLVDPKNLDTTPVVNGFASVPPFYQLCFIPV
# Sequence of Muscarinic acetylcholine receptor M1 (Rattus norvegicus) (P08482 whole entry, looked up): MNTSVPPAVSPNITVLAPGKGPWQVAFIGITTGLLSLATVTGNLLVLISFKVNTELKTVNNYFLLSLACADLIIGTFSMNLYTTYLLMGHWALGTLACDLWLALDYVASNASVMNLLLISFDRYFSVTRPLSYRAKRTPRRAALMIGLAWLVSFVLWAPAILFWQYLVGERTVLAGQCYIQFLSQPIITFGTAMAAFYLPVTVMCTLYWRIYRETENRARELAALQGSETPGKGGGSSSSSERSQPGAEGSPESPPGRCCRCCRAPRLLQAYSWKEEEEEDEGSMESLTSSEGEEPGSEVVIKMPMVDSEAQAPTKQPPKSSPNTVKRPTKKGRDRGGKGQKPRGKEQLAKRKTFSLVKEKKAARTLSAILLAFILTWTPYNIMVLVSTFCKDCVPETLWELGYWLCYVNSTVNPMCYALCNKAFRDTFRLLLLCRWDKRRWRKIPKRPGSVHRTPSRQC
# Sequence of Rap guanine nucleotide exchange factor 3 (Homo sapiens) (O95398 whole entry, looked up): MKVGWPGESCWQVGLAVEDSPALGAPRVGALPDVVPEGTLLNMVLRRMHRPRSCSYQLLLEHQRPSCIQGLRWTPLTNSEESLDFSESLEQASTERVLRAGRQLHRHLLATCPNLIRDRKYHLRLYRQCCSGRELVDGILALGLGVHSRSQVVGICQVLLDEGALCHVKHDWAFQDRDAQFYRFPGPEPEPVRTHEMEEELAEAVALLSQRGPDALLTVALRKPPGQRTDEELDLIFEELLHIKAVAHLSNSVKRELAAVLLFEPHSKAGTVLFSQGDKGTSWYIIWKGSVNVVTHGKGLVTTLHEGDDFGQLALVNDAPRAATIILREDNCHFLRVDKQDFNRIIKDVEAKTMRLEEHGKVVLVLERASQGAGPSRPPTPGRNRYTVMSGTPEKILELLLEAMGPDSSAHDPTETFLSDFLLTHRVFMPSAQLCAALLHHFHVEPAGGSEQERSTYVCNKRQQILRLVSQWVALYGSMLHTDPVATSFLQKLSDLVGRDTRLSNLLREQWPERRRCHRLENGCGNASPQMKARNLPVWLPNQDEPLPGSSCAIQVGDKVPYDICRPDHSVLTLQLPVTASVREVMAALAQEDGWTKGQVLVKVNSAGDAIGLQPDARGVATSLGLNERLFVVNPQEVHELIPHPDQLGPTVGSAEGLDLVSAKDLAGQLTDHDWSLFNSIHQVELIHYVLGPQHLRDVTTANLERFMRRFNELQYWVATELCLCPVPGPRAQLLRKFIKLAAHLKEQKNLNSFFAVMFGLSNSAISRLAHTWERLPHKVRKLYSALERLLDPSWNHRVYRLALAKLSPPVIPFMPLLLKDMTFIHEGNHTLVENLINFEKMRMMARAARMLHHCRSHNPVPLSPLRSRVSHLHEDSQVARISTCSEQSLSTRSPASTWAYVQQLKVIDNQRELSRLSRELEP
# Sequence of Cytochrome P450 3A4 (Homo sapiens) (P08684 whole entry, looked up): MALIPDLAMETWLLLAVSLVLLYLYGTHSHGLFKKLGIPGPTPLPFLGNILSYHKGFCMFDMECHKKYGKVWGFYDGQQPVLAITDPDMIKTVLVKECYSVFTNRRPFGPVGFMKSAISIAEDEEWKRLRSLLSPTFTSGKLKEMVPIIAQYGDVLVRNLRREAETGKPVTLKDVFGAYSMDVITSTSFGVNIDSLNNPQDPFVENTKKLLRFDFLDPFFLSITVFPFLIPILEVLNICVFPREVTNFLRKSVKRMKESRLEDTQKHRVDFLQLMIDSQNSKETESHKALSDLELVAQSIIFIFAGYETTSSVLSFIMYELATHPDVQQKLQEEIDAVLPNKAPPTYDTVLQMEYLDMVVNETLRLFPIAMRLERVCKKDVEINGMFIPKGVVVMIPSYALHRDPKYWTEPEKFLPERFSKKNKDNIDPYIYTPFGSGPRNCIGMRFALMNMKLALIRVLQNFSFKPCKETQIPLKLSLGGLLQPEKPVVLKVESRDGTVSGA
# Sequence of Cytochrome P450 2D6 (Homo sapiens) (P10635 whole entry, looked up): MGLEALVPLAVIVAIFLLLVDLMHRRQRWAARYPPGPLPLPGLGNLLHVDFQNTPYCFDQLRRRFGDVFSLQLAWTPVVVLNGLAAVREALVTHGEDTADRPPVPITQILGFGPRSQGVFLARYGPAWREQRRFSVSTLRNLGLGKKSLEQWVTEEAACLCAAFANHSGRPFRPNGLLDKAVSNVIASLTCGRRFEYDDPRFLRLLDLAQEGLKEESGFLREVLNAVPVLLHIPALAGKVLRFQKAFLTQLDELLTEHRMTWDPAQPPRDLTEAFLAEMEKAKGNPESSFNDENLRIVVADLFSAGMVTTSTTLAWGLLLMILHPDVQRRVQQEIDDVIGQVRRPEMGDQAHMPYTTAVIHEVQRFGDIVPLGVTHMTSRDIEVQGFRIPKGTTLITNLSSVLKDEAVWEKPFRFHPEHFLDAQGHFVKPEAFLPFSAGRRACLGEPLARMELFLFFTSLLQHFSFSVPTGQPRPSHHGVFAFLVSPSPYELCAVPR
# Sequence of Rap guanine nucleotide exchange factor 4 (Homo sapiens) (Q8WZA2 whole entry, looked up): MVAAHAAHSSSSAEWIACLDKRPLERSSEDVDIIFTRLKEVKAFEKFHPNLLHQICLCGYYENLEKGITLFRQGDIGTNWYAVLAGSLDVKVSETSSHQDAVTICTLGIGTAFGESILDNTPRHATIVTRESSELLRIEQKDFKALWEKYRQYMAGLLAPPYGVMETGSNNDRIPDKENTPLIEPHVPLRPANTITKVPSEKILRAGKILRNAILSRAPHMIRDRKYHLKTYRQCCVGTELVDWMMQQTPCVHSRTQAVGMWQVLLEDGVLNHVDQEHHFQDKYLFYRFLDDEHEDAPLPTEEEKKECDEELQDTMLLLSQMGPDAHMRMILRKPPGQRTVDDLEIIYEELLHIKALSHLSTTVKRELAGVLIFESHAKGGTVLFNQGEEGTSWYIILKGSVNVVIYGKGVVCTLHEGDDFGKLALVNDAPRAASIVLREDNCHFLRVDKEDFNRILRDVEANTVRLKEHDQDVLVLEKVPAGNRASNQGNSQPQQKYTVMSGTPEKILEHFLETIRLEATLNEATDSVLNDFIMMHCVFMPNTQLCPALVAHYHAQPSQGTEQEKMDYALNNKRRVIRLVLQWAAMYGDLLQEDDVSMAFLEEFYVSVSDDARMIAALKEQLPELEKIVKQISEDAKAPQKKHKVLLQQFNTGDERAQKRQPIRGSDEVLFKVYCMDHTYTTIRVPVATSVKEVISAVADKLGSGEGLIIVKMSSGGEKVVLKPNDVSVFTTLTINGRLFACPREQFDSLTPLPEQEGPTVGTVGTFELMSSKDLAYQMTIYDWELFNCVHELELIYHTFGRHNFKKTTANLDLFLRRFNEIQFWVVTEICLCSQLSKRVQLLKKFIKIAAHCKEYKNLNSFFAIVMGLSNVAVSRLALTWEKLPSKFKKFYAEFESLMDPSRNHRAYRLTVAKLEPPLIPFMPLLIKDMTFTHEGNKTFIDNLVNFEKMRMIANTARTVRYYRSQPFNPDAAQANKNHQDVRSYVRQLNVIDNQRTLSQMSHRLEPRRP
# Sequence of DNA repair nuclease/redox regulator APEX1 (Homo sapiens) (P27695 whole entry, looked up): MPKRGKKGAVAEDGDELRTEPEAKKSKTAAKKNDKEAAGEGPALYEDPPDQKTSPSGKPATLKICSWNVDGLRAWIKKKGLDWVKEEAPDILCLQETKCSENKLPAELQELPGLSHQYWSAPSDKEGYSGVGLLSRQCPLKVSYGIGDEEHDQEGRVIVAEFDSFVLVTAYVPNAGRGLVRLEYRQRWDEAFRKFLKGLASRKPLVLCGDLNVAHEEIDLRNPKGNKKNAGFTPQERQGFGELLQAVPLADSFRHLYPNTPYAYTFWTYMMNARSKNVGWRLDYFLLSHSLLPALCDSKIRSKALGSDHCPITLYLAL
# Sequence of ATP-dependent DNA helicase Q1 (Homo sapiens) (P46063 whole entry, looked up): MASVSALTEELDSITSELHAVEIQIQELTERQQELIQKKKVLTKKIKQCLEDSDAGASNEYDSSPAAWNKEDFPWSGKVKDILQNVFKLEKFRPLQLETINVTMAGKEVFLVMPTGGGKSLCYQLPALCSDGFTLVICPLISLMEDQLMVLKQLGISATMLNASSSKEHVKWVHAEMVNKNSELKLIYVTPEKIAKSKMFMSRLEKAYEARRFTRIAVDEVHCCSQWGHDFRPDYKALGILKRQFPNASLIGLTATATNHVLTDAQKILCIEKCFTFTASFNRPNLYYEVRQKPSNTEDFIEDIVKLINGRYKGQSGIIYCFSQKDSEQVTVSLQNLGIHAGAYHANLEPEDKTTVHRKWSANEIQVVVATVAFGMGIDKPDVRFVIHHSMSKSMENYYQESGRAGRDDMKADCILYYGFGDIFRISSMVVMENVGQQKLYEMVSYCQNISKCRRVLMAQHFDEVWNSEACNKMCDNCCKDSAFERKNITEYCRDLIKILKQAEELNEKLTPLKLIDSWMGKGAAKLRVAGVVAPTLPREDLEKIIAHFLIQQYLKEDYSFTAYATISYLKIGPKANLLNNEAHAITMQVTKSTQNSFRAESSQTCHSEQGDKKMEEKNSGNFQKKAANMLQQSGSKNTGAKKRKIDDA
smiles,measurement,setting,value
CC(N)=NCCCC[C@H](N)C(=O)O,Potency,[1],inactive
same,Potency,[2],inactive
same,Potency,[3],inactive
same,Potency,[4],inactive
C[C@@](N)(C(=O)O)c1ccc(C(=O)O)cc1,Potency,[5],inactive
same,Potency,[3],inactive
CNCC[C@H](Oc1ccccc1OC)c1ccccc1,Potency,[6],5.01 µM (active) and 1.26 µM (active)
same,Potency,[5],inactive
same,Potency,[3],14.1 µM (active)
same,Potency,[4],11.2 µM (active)
O=C(O)[C@H]1CCCNC1,Potency,[1],inactive
same,Potency,[6],inactive
same,outcome,[7],inactive
same,Potency,[5],inactive
same,outcome,[8],inactive
same,Potency,[3],inactive
CC(C)[C@@H]1[C@H]2CC[C@H](C2)[C@H]1N,Potency,[1],inactive
C[C@H](NC[C@H](O)CP(=O)(O)Cc1ccccc1)c1ccc(Cl)c(Cl)c1,Potency,[6],0.0501 µM (active)
CCCCCCCCCCCCC/C=C\[C@@H](O)[C@H](CO)NC(C)=O,Potency,[1],3.16 µM (active)
COc1ccccc1N1CCN(CCCCN2C(=O)CCC2=O)CC1,Potency,[1],3.98 µM (active)
CC(C)(C)c1ccc(S(=O)(=O)/C=C\C#N)cc1,Potency,[9],0.794 µM (active)
N[C@@H](C(=O)O)[C@H](CC(=O)O)c1ccc(Cl)cc1,Potency,[6],2.51 µM (active)
NC1(C(=O)O)C[C@H](C(=O)O)[C@H](C(=O)O)C1 (some centres undefined),Potency,[1],6.31 µM (active)
O=C(O)c1c2ccccc2cc2ccccc12,Potency,[2],inactive
same,outcome,[7],inactive
same,outcome,[8],inactive
Cc1ccc(-c2nn(C(C)(C)C)c3ncnc(N)c23)cc1,Potency,[10],7.31 µM (active)
same,Potency,[11],11.6 µM (active)
same,Potency,[12],inactive
Cc1sc(N)c(C(=O)c2cccc(C(F)(F)F)c2)c1C,Potency,[13],inactive
same,outcome,[14],inactive
same,outcome,[15],inactive
CCCCCCCCCCCCCCCC(=O)N[C@H](CN1CCOCC1)[C@H](O)c1ccccc1,Potency,[12],inactive
NCCNS(=O)(=O)c1cccc2cnccc12,Potency,[3],inactive
same,Potency,[16],inactive
same,Potency,[17],inactive
same,Potency,[18],11.2 µM (active)
same,Potency,[19],inactive
CCn1ccnc1C[C@@H]1COc2ccccc2O1,Potency,[2],inactive
same,Potency,[6],1.58 µM (active)
same,Potency,[13],inactive
same,outcome,[14],inactive
same,outcome,[15],inactive
same,Potency,[20],17.5 µM (active)
COC(=O)C1=C(C)NC(C)=C([N+](=O)[O-])[C@@H]1c1ccccc1C(F)(F)F,Potency,[1],0.158 µM (active)
same,Potency,[6],6.31 µM (active)
same,outcome,[14],inactive
same,outcome,[15],inactive
same,Potency,[20],35 µM (active)
CC(C)[C@H](CO)Nc1nc(Nc2cc(N)cc(Cl)c2)c2ncn(C(C)C)c2n1,outcome,[14],inactive
same,outcome,[15],inactive
CC(C)=CCC/C(C)=C/CC/C(C)=C/CC/C(C)=C/CO,Potency,[2],inactive
same,outcome,[7],inactive
same,outcome,[8],inactive
NC(N)=NCCC[C@@H](N)C(=O)O,Potency,[2],inactive
CC[C@H](C)C(=O)O[C@H]1CCC=C2C=C[C@H](C)[C@H](CC[C@@H]3C[C@H](O)CC(=O)O3)[C@H]21,Potency,[13],inactive
same,outcome,[14],inactive
same,outcome,[15],inactive
CC[C@H](C)N(C)C(=O)c1cc2ccccc2c(-c2ccccc2Cl)n1,Potency,[6],inactive
same,Potency,[5],inactive
same,Potency,[13],inactive
same,outcome,[14],inactive
same,outcome,[15],inactive
C[C@@H](C(=O)O)c1ccc(-c2ccccc2)c(F)c1,outcome,[7],inactive
same,outcome,[8],inactive
CC(C)=CCC/C(C)=C/CC/C(C)=C/CO,Potency,[2],inactive
same,outcome,[7],inactive
same,outcome,[8],inactive
same,outcome,[14],inactive
same,outcome,[15],inactive
same,Potency,[20],31.2 µM (active)
CCOC(=O)C(CCc1ccccc1)NC1CCc2ccccc2N(CC(=O)O)C1=O (centres undefined),outcome,[7],inactive
same,outcome,[8],inactive
C[N+](C)(C)CCC(=O)c1cccc2ccccc12,Potency,[9],2.51 µM (active)
same,Potency,[3],inactive
same,Potency,[16],inactive
same,Potency,[17],inactive
same,Potency,[18],inactive
same,Potency,[19],inactive
